# Measured values from PubChem BioAssay (NCATS).
# Where “and” joins values, the source holds several entries; their conditions need not be identical. Identical values can stand only once. Inconclusive results are not listed. Where a call stands in place of a potency, no number is given. Calls of active or inactive are those of the source. The call rests on the fitted dose curve; in most records, active means well fitted curve in the direction sought with a large enough effect; inconclusive means small, poorly fitted or top-dose-only effect, or another doubt; inactive means no such curve, though single readings can be large; an effect the other way counts as inactive or inconclusive.
# Assays:
# [1] = qHTS of pediatric cancer cell lines to identify multiple opportunities for drug repurposing: Primary screen for A673 cells (AID 1347092); further: nearly all actives have a fitted effect of over 45% in size
# Summary of the method: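 Titration-based qHTS on A673 cells: MIPE compounds spanned 11 points (0.78 nM to 46 µM final), NPC compounds 8 points (0.59 nM to 46 µM final). Viability after 48 h was measured by ATP luminescence.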
# [2] = qHTS of pediatric cancer cell lines to identify multiple opportunities for drug repurposing: Primary screen for SK-N-MC cells (AID 1347093)
# Summary of the method: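 Metabolically active cells were quantified by ATP-dependent luminescence (CellTiter-Glo, 15 min at room temperature) following 48 h treatment. Cells had been plated at 500-1,000 per well and settled for 5 h beforehand.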
# [3] = qHTS of pediatric cancer cell lines to identify multiple opportunities for drug repurposing: Primary screen for BT-37 cells (AID 1347094)
# Summary of the method: (§1)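 Following a 5-hour attachment period, cells at 500-1,000/well received compounds and were cultured for 48 hours. CellTiter-Glo was added and luminescence read to estimate viable, metabolically active cells.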
# [4] = qHTS of pediatric cancer cell lines to identify multiple opportunities for drug repurposing: Primary screen for NB-EBc1 cells (AID 1347095)
# Summary of the method: as §1
# [5] = qHTS of pediatric cancer cell lines to identify multiple opportunities for drug repurposing: Primary screen for Saos-2 cells (AID 1347097); further: nearly all actives have a fitted effect of over 40% in size
# Summary of the method: as §1
# [6] = qHTS of pediatric cancer cell lines to identify multiple opportunities for drug repurposing: Primary screen for SK-N-SH cells (AID 1347098); further: nearly all actives have a fitted effect of over 65% in size
# Summary of the method: (§2)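 Cells (500-1,000/well) rested 5 h, then received compounds for 48 h; metabolically active cells were measured by CellTiter-Glo luminescence. Final concentrations spanned up to 46 µM (MIPE, 11-point) or 0.59 nM-46 µM (NPC, 8-point) in primary screens, 11-point in follow-ups.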
# [7] = qHTS of pediatric cancer cell lines to identify multiple opportunities for drug repurposing: Primary screen for NB1643 cells (AID 1347099); further: nearly all actives have a fitted effect of over 50% in size
# Summary of the method: as §1
# [8] = qHTS of pediatric cancer cell lines to identify multiple opportunities for drug repurposing: Primary screen for LAN-5 cells (AID 1347100)
# Summary of the method: (§3)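 Viability after 48 h compound treatment at 37C, 500-1,000 cells/well, read as ATP luminescence with CellTiter-Glo. Primary screens used 11-point (MIPE, 0.78 nM-46 µM) or 8-point (NPC, 0.59 nM-46 µM) final concentrations; follow-up screens used 11-point dilutions.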
# [9] = qHTS of pediatric cancer cell lines to identify multiple opportunities for drug repurposing: Primary screen for BT-12 cells (AID 1347101); further: nearly all actives have a fitted effect of over 25% in size
# Summary of the method: as §2
# [10] = qHTS of pediatric cancer cell lines to identify multiple opportunities for drug repurposing: Primary screen for U-2 OS cells (AID 1347096); further: nearly all actives have a fitted effect of over 50% in size
# Summary of the method: as §3
# Potency means the concentration at half of the fitted maximal effect.
Compound,Potency [1],Potency [2],Potency [3],Potency [4],Potency [5],Potency [6],Potency [7],Potency [8],Potency [9],Potency [10]
Cc1c(CN2CCN(C(=O)C(C)C)CC2)sc2c(N3CCOCC3)nc(-c3cnc(N)nc3)nc12,0.469 µM (active),0.0235 µM (active),0.485 µM (active),0.118 µM (active),0.332 µM (active),0.961 µM (active),6.62 µM (active),0.662 µM (active),0.685 µM (active),
CC(c1cc2ccccc2s1)N(O)C(N)=O (stereo not drawn),inactive,inactive,inactive,,,inactive,inactive,inactive,inactive,inactive
C[C@]12CC[C@H](O)CC1=CC[C@@H]1[C@H]2CC[C@]2(C)C(c3cccnc3)=CC[C@H]12,inactive,inactive,inactive,,,inactive,inactive,inactive,inactive,inactive
Cc1cc(SCc2sc(-c3ccc(C(F)(F)F)cc3)nc2C)ccc1OCC(=O)O,inactive,18.7 µM (active),inactive,,inactive,,,inactive,,inactive
CC(C[N+](C)(C)C)OC(N)=O (stereo not drawn),inactive,inactive,inactive,,inactive,inactive,inactive,inactive,inactive,inactive
CS(=O)(=O)c1cccc(CNc2nc(Nc3ccc4c(c3)CCC(=O)N4)ncc2C(F)(F)F)c1,14.8 µM (active),7.43 µM (active),27.3 µM (active),,,24.1 µM (active),16.6 µM (active),3.32 µM (active),,18.7 µM (active)
CC(C)(Sc1ccc(CCN(CCCCC2CCCCC2)C(=O)NC2CCCCC2)cc1)C(=O)O,18.7 µM (active),23.5 µM (active),21.7 µM (active),,23.5 µM (active),,14.8 µM (active),20.9 µM (active),,inactive
CCOc1cc(N2CCC(O)CC2)ccc1Nc1ncc2c(n1)N(C)c1ccccc1C(=O)N2C,0.0047 µM (active),0.332 µM (active),0.0544 µM (active),0.833 µM (active),0.118 µM (active),4.29 µM (active),,0.0935 µM (active),0.0863 µM (active),
CC1(C)SCCN(S(=O)(=O)c2ccc(OCC#CCO)cc2)[C@@H]1C(=O)NO,inactive,inactive,inactive,,,,inactive,inactive,inactive,inactive
NS(=O)(=O)c1cc2c(cc1Cl)NC=NS2(=O)=O,inactive,inactive,inactive,,inactive,inactive,inactive,inactive,inactive,inactive
O=C(C1CC1)N1CC[C@@H](Cn2c(-c3ccc(-c4ccc5occc5c4)cc3)nc3cnccc32)C1,inactive,18.7 µM (active),,13.2 µM (active),inactive,inactive,inactive,,,inactive
CNC(=O)c1ccc(N2C(=S)N(c3ccc(C#N)c(C(F)(F)F)c3)C(=O)C2(C)C)cc1F,inactive,inactive,inactive,,inactive,,inactive,inactive,,inactive
O=C1[C@H](Cc2ccc(O)cc2)N2C(=O)CCN(C(=O)NCc3ccccc3)[C@H]2CN1Cc1cccc2ccccc12,11.8 µM (active),1.18 µM (active),4.85 µM (active),,,,2.96 µM (active),10.5 µM (active),,inactive
CCCc1nc2c(C)cc(-c3nc4ccccc4n3C)cc2n1Cc1ccc(-c2ccccc2C(=O)O)cc1,inactive,16.6 µM (active),inactive,,,inactive,inactive,inactive,inactive,inactive
CS(=O)(=O)Oc1ccc2c(NC(N)=O)c(C(=O)c3ccc(Cl)cc3Cl)oc2c1,2.35 µM (active),1.48 µM (active),3.43 µM (active),4.18 µM (active),,15.2 µM (active),3.72 µM (active),2.09 µM (active),,
COc1cc(Nc2ncc3c(n2)-c2ccc(Cl)cc2C(c2c(F)cccc2OC)=NC3)ccc1C(=O)O,inactive,0.0743 µM (active),inactive,,,8.57 µM (active),13.2 µM (active),0.0093 µM (active),,
Nc1cccc(S(=O)(=O)N2CCCN(S(=O)(=O)c3ccc4c(c3)OCCO4)CC2)c1,inactive,inactive,inactive,,,,,inactive,,inactive
COc1ccc(C2=N[C@H](c3ccc(Cl)cc3)[C@H](c3ccc(Cl)cc3)N2C(=O)N2CCNC(=O)C2)c(OC(C)C)c1,14.8 µM (active),2.64 µM (active),7.69 µM (active),,,3.83 µM (active),2.64 µM (active),2.35 µM (active),24.3 µM (active),
O=C1CCC(N2C(=O)c3ccccc3C2=O)C(=O)N1 (stereo not drawn),inactive,inactive,inactive,,inactive,inactive,inactive,inactive,inactive,inactive
COc1ccc(-c2oc3cc(OC)ccc3c2C(=O)c2ccc(C#N)cc2)cc1,0.0935 µM (active),4.18 µM (active),0.685 µM (active),,,24.1 µM (active),,0.833 µM (active),1.09 µM (active),inactive
O=C(O)[C@@H](c1ccc(OCc2ccc3ccccc3n2)cc1)C1CCCC1,inactive,inactive,inactive,,,inactive,,inactive,inactive,inactive
c1ccc([C@H]2CN3CCSC3=N2)cc1,inactive,inactive,inactive,,inactive,inactive,inactive,inactive,inactive,inactive
OCCn1cc(-c2cnc3nnn(Cc4ccc5ncccc5c4)c3n2)cn1,inactive,inactive,,inactive,inactive,inactive,inactive,inactive,inactive,inactive
NCCc1ccc(O)c(O)c1,23.5 µM (active) and 10.6 µM (active),18.7 µM (active) and 7.5 µM (active),inactive,,,inactive,inactive,inactive,inactive,inactive

Compound,Potency [1],Potency [2],Potency [3],Potency [4],Potency [5],Potency [6],Potency [7],Potency [8],Potency [9],Potency [10]
COc1ccc(-c2ccc3c(N4CCOCC4)nc(N4C[C@@H](C)O[C@@H](C)C4)nc3n2)cc1CO,11.8 µM (active),0.0935 µM (active),1.37 µM (active),1.48 µM (active),,,inactive,,,
CCCn1c(=O)c2[nH]c(C34CC5CC3C[C@@H](C5)C4)nc2n(CCC)c1=O,18.7 µM (active),10.5 µM (active),inactive,,,inactive,,,inactive,inactive
Cn1cnc([N+](=O)[O-])c1Sc1ncnc2nc[nH]c12,762 nM (active) and 1.06 µM (active) and 1.18 µM (active),inactive,994 nM (active) and 1.38 µM (active) and 1.53 µM (active),,,,12.1 µM (active),6.79 µM (active) and 5.26 µM (active),,
CNC[C@H](O)c1cccc(O)c1,inactive,inactive,inactive,,,inactive,inactive,inactive,inactive,inactive
O=NN(CCCl)C(=O)NCCCl,inactive,inactive,inactive,,inactive,inactive,inactive,inactive,inactive,inactive
Cc1cc(Nc2nc(N[C@@H](C)c3ncc(F)cn3)ncc2Cl)n[nH]1,1.18 µM (active),3.72 µM (active),15.3 µM (active),18.7 µM (active),26.4 µM (active),15.2 µM (active),1.32 µM (active),,34.3 µM (active),
CC(C)OC(=O)C1=CN(C(=O)c2ccc(F)c(F)c2)CC(C)(C)c2c1[nH]c1ccccc21,inactive,26.4 µM (active),inactive,,,inactive,,inactive,inactive,inactive
CC(C)(C)OC(=O)CN(Cc1ccc(Cl)cc1)Cc1ccc([N+](=O)[O-])s1,inactive,20.9 µM (active),inactive,,,inactive,,inactive,,inactive
COc1ccc2c3n(c(=NC(=O)c4cccnc4)nc2c1OC)CCN3,0.743 µM (active),0.372 µM (active),,,,0.961 µM (active),4.18 µM (active),14.8 µM (active),inactive,
CC(=O)NC(C)c1ccc(Oc2ccc(OC(C)C)cc2)cc1 (stereo not drawn),23.5 µM (active),13.2 µM (active),,,18.7 µM (active),inactive,,,19.3 µM (active),inactive
CN(C)c1ccc(Nc2nc(N)n(C(=O)c3c(F)cccc3F)n2)cc1,2.35 µM (active),0.469 µM (active),,,16.6 µM (active),3.83 µM (active),11.8 µM (active),0.833 µM (active),,
Nc1nccc(-c2ccc3noc(-c4ccc(Cl)cc4)c3c2)n1,7.43 µM (active),10.5 µM (active),,,,,16.6 µM (active),inactive,,inactive
COc1c(Cl)cc2c([nH]c3cnccc32)c1NC(=O)c1cccnc1C,0.469 µM (active),1.32 µM (active),,,,,,inactive,,inactive
NC(=O)c1ccc(-c2nc(-c3ccc4c(c3)OCO4)c(-c3ccccn3)[nH]2)cc1,inactive,inactive,,,,inactive,inactive,inactive,inactive,inactive
OCCC#Cc1nc(-c2ccc(F)cc2)c(-c2ccncc2)n1CCCc1ccccc1,18.7 µM (active),18.7 µM (active),,16.6 µM (active),,inactive,,16.6 µM (active),,
O=C(c1cc(Cc2n[nH]c(=O)c3ccccc23)ccc1F)N1CCN(C(=O)C2CC2)CC1,5.9 µM (active),7.43 µM (active),,10.5 µM (active),,21.5 µM (active),14.8 µM (active),14.8 µM (active),,inactive
O=c1[nH]c(-c2ccc(C(F)(F)F)cc2)nc2c1CSCC2,14.8 µM (active),13.2 µM (active),,,,,,inactive,,inactive
Cc1c(CCOc2ccc(C(=O)O)cc2)c2cc(Cl)ccc2n1C(c1ccccc1)c1ccccc1,18.7 µM (active),14.8 µM (active),,,,24.1 µM (active),,,,inactive
Cc1cn[nH]c1,inactive,inactive,,,inactive,inactive,inactive,inactive,,inactive
CN(C)C(=O)c1ccc(S(=O)(=O)c2ccc(NC(=O)[C@@](C)(O)C(F)(F)F)c(Cl)c2)cc1,18.7 µM (active),16.6 µM (active),,,,inactive,,inactive,13.7 µM (active),inactive
Cc1cc(C=c2sc3nc4ccccc4n3c2=O)c(C)n1-c1ccccc1,inactive,inactive,,,,inactive,,inactive,inactive,inactive
CO[C@@H]1[C@H](N(C)C(=O)c2ccccc2)C[C@H]2O[C@]1(C)n1c3ccccc3c3c4c(c5c6ccccc6n2c5c31)C(=O)NC4,0.935 µM (active),0.662 µM (active),,,0.833 µM (active),1.92 µM (active),,0.526 µM (active),,3.72 µM (active)
CC[C@@H](C)[C@H](NC(=O)[C@H](CC1CCCCC1)NC(=O)c1ccno1)C(=O)N1CCC2(CCc3ccccc32)CC1,inactive,8.33 µM (active),,,,inactive,23.5 µM (active),,,inactive
